# Source: PubChem BioAssay
# “And” between values parts separate entries of the source, which are not always exact repeats. Identical values can stand only once. Results filed as inconclusive are left out. The source made the active and inactive calls.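 The calls were made as follows, unless noted: active = GFP signal, as percent of the solvent control, above the screen mean plus 3 SD, about 149; inconclusive = no reading because the compound's own fluorescence upset strain identification; inactive = the rest.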
# Assays:
# [1] = rapamycin-like changes in RPL19A-GFP expression – cell-based, S. cerevisiae, multiplex flow cytometry, primary screen (AID 1862; in the data active = percent of DMSO control GFP below about 86%;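 also: lower values mimic rapamycin by blocking the RPL19A rise seen in DMSO cells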); conditions: S. cerevisiae RPL19A-GFP strain, flow cytometry fluorescence, 3 h; at 10 µM; stronger effect = lower value
# [2] = TOR pathway GLN3 branch reporter MEP2-GFP changes – S. cerevisiae, multiplex flow cytometry, primary screen (AID 1867;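 active = GFP response, as percent of the DMSO control, above the screen-wide mean plus 3 SD, about 139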;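 also: median GFP channel fluorescence of barcode-gated MEP2-GFP cells measured by flow cytometry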); conditions: S. cerevisiae MEP2-GFP strain, 3 h, at 10 µM, stronger effect = higher value, 100% means same as DMSO wells
# [3] = TOR pathway RTG branch CIT2 reporter changes – S. cerevisiae, GFP fusion, multiplex flow cytometry, primary screen (AID 1870;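 active = percent response above a set limit, the screen-wide mean plus 3 SD, cut at about 130% in these data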;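 also: barcoded CIT2-GFP strain pooled with four other GFP strains with rapamycin as positive control; median GFP fluorescence per well over plate mean of DMSO wells so 100% = DMSO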); conditions: S. cerevisiae CIT2-GFP expression, 3 h, at 10 µM, stronger effect = higher value
# [4] = TOR pathway LAP4-GFP level changes – S. cerevisiae, multiplex flow cytometry, primary screen (AID 1873); conditions: S. cerevisiae LAP4-GFP expression, 3 h, at 10 µM, stronger effect = higher value
# [5] = yeast AGP1-GFP level changes, GLN3 branch – cell-based, multiplex flow cytometry, S. cerevisiae, primary screen (AID 1887;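 active = GFP signal above the screen-wide mean plus 3 SD, that is over about 124.5% of the solvent control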;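 also: AGP1-GFP fusion strain of S. cerevisiae within a five-strain barcoded multiplex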); conditions: 3 h, at 10 µM, stronger effect = higher value
# [6] = reduced mouse 2C T cell binding to pMHC/ICAM-1 vesicles – MLPCN validation set, flow cytometry, LFA-1/ICAM-1 modulator project, pilot screen (AID 2523;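 active = response below a set limit, under 55% cells CD8-positive and vesicle-bound, and CD8 cells' 90th-percentile brightness under 279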;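 as to vesicle binding response: mean PE anti-B7-1 fluorescence of CD8+ cells relative to row control; 100% = QL9-loaded vesicles with DMSO vehicle in the same plate row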); conditions: 2C mouse CD8+ T cells, at 7 µM, stronger effect = lower value; double positive events: measured here: CD8+/vesicle+ event percentage
# [7] = target: Integrin beta-1 (Homo sapiens) + Integrin alpha-4 (Homo sapiens) (UniProt P13612+P05556); test: alpha4beta1 integrin LIBS antibody binding reduction – U937 cells, HUTS-21 mAb, flow cytometry, validation set, VLA-4 allosteric modulator project, pilot screen (AID 2674;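 active = inhibition above 50%, about 3 SD of the validation set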;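 also: antibody binding induced by the VLA-4 ligand LDV present at three times its Kd; 0% = LDV ligand with antibody and no compound and 100% = antibody without LDV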); conditions: HUTS-21 LIBS mAb binding, at 6.7 µM, stronger effect = higher value, binding induced by LDV ligand
# Integrin beta-1 (Homo sapiens) + Integrin alpha-4 (Homo sapiens), sequence (P05556 whole entry, looked up): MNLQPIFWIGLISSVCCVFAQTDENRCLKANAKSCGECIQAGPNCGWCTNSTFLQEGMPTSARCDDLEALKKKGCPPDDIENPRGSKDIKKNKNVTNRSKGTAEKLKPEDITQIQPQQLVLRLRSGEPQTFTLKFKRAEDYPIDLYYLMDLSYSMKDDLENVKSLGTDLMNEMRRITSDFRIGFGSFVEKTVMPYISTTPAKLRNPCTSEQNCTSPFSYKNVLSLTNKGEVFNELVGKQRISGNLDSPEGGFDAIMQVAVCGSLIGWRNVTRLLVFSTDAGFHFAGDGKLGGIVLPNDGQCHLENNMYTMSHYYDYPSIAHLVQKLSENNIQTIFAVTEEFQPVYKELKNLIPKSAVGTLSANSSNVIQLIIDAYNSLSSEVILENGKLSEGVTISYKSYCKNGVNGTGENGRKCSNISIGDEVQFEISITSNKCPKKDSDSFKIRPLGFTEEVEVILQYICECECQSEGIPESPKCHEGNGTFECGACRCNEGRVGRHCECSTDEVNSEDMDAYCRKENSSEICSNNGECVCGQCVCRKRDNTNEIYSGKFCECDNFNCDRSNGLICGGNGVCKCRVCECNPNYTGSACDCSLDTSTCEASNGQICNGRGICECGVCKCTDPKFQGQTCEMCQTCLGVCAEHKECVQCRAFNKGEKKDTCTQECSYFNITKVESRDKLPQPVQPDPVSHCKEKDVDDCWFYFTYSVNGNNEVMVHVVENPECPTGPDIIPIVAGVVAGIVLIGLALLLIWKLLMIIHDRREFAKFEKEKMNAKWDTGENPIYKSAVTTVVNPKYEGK
# Integrin beta-1 (Homo sapiens) + Integrin alpha-4 (Homo sapiens), sequence (P13612 whole entry, looked up): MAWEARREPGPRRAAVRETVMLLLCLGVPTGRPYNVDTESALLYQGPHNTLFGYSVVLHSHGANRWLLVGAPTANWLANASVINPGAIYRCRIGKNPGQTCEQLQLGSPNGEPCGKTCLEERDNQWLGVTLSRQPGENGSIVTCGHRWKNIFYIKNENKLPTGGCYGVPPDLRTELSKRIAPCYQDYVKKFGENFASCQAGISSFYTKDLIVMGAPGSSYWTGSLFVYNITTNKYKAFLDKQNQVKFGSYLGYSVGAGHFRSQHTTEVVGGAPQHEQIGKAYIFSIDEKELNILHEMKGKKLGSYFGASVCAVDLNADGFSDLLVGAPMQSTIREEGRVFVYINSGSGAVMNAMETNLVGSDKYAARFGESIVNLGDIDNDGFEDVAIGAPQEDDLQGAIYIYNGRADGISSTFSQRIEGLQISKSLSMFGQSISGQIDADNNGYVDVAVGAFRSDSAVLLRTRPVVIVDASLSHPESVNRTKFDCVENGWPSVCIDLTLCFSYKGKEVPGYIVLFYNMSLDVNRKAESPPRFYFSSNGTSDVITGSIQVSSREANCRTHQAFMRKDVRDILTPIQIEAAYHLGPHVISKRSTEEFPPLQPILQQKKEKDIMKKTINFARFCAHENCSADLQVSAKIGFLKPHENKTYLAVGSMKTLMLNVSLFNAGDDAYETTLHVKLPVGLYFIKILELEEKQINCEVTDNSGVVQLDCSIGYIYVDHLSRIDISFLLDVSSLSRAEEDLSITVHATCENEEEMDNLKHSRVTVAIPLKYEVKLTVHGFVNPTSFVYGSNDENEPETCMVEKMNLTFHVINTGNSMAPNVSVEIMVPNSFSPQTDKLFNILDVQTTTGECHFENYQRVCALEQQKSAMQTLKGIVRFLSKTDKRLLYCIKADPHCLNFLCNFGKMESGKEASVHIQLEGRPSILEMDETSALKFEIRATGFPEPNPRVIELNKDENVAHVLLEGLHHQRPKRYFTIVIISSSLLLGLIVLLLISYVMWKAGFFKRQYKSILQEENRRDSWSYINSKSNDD
# [8] = calorie-restriction mimetic ROS inhibitors, yeast – validation compound set, pilot screen (AID 2706;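 active = superoxide response below 65% of plate, a cut near 3 SD across the whole screen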;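 also: yeast exposed to compound for one week at 30 degrees C before staining; 100% = mean of all compound wells on the same plate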); conditions: S. cerevisiae aging, superoxide DHE fluorescence; at 10 µM; stronger effect = lower value
# [9] = target: Beta-adrenergic receptor kinase 1 (Homo sapiens) (UniProt P25098); test: GRK2 binders displacing RNA aptamer, biochemical, validation, human GRK2, bead flow cytometry (AID 488806;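 active = aptamer binding inhibition above 30%, about 3 SD of noise from non-fluorescent compounds; inactive = inhibition at or below 30%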); conditions: bead-bound GRK2, FAM-aptamer displacement, at 10 µM, stronger effect = higher value
# Beta-adrenergic receptor kinase 1 (Homo sapiens), sequence (P25098 whole entry, looked up): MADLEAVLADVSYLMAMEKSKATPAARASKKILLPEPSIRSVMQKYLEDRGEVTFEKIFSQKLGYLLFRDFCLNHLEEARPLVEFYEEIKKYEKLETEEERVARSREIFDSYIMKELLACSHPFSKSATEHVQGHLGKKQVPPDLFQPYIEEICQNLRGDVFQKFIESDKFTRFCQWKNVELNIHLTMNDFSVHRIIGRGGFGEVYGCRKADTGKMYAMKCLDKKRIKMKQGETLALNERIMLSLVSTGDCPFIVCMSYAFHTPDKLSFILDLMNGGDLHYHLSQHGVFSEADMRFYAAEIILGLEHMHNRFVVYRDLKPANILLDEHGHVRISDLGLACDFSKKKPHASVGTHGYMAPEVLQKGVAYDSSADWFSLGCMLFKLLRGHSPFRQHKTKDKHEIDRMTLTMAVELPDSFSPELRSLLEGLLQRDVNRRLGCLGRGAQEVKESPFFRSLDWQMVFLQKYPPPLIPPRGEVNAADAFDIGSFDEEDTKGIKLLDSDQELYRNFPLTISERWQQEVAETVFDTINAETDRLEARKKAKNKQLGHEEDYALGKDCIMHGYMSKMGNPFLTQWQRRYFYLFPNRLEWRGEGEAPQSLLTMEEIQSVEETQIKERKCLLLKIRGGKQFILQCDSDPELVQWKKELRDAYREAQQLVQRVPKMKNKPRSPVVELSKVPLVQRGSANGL
# [10] = target: Beta-2 adrenergic receptor (Homo sapiens) (UniProt P07550); test: agonist-induced loss of surface beta2AR – cell-based, FAP fluorogen, flow cytometry, validation set, pilot screen (AID 504459;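 active = percent response above 42, roughly 3 SD of non-fluorescent test compounds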;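 also: agonist-driven loss of surface beta2AR via internalization measured by FAP dye flow cytometry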); conditions: Am2.2-beta2AR cells, at 10 µM, stronger effect = higher value
# Beta-2 adrenergic receptor (Homo sapiens), sequence (P07550 whole entry, looked up): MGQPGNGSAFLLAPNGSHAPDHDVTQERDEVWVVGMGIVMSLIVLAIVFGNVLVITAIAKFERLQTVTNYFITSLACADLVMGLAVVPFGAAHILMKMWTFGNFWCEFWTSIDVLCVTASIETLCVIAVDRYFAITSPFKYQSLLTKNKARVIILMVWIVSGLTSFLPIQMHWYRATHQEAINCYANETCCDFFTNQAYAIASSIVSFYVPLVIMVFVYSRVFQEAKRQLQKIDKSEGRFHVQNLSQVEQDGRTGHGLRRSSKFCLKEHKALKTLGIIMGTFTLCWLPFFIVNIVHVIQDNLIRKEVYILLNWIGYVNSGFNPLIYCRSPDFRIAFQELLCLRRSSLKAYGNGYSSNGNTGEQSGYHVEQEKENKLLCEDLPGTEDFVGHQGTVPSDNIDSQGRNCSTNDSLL
# [11] = target: AP-2 complex subunit beta (Homo sapiens) (UniProt P63010); test: beta-arrestin/AP2 interaction blockers – biochemical, validation set, GST-AP2 beads, flow cytometry, pilot screen (AID 504541;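 active = inhibition above 54%, about 3 SD of non-fluorescent compounds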;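 also: AP2 carries R879A mutation and is captured from E. coli lysate; bead-bound FITC arrestin peptide fluorescence measuring arrestin peptide binding to AP2; 0% = DMSO wells and 100% = excess unlabeled arrestin peptide control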); conditions: FITC arrestin peptide, at 10 µM, stronger effect = higher value, AP2 beta2 appendage fragment, R879A mutant
# AP-2 complex subunit beta (Homo sapiens), sequence (P63010 whole entry, looked up, the tested form may be a part, one chain of several): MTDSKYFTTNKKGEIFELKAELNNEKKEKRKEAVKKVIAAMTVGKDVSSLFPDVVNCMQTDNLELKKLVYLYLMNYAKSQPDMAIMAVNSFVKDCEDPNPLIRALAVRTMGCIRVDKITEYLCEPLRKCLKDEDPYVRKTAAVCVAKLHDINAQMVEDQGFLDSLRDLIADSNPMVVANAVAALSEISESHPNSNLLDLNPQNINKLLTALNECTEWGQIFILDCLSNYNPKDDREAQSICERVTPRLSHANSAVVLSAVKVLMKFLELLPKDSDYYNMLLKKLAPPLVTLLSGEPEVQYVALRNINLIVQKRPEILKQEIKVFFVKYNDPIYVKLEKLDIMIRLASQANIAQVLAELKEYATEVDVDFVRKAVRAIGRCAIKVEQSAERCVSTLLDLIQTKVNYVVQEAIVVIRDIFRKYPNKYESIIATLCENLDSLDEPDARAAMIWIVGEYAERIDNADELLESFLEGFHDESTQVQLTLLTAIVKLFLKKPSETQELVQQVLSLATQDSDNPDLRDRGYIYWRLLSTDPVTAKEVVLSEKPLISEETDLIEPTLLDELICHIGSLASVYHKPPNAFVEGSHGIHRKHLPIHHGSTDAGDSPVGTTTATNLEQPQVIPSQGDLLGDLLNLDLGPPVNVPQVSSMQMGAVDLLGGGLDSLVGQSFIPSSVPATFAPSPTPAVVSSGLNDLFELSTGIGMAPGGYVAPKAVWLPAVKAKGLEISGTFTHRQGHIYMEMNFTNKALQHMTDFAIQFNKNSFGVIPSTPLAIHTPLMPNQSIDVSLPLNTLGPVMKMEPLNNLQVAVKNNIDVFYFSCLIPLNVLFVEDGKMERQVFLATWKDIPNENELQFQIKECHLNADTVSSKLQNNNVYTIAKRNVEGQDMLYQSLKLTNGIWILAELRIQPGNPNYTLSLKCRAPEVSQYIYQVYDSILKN
# [12] = cytosolic pH regulators acting via V-ATPase – S. cerevisiae, pHLuorin, HTS validation (AID 504600; in the data active = response above about 15%;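 also: plate controls were DMSO for no effect and reference compound for full effect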); conditions: V-ATPase proton transport, at 10 µM, stronger effect = higher value
# [13] = test system: anti-desmoglein-3 scFv antibody binding to human DSG3; test: blockers of pathogenic pemphigus antibody–desmoglein-3 binding – biochemical, validation compound set, bead-based, flow cytometry, pilot screen (AID 588368;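 active = binding below the plate cutoff, the plate median minus 3 SD, with a reading above zero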;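 also: signal is the median channel fluorescence of bead-bound GFP antibody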); conditions: Protein G beads, DSG3-Fc, scFv-GFP binding, at 10 µM, stronger effect = lower value
# [14] = Nile Red efflux blockade in pump-expressing yeast – validation compound set, multiplex, phenotypic, pilot screen (AID 588506;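 active = efflux inhibition above 0.42, the validation set average plus 4 SD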;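 also: Nile Red retained in cells so higher fluorescence means more efflux inhibition; 0 = negative control wells and 1 = enniatin B 25 µM full block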); conditions: S. cerevisiae pump-expressing triplex, Nile Red efflux flow cytometry; at 10 µM; stronger effect = higher value; the pumps come from Candida albicans
# [15] = target: ATP-binding cassette sub-family B member 6 (Homo sapiens) (UniProt Q9NP58); test: blockers of ABCB6-driven porphyrin uptake – K562-ABCB6 cells, flow cytometry, validation set, pilot screen (AID 588550;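 active = inhibition above the screen-wide mean plus 3 SD, about 51%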;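 also: 0% = DMSO wells and 100% = benzethonium chloride 70 µM positive control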); conditions: K562-ABCB6 porphyrin accumulation, 1 h, at 10 µM, stronger effect = higher value
# ATP-binding cassette sub-family B member 6 (Homo sapiens), sequence (Q9NP58 whole entry, looked up): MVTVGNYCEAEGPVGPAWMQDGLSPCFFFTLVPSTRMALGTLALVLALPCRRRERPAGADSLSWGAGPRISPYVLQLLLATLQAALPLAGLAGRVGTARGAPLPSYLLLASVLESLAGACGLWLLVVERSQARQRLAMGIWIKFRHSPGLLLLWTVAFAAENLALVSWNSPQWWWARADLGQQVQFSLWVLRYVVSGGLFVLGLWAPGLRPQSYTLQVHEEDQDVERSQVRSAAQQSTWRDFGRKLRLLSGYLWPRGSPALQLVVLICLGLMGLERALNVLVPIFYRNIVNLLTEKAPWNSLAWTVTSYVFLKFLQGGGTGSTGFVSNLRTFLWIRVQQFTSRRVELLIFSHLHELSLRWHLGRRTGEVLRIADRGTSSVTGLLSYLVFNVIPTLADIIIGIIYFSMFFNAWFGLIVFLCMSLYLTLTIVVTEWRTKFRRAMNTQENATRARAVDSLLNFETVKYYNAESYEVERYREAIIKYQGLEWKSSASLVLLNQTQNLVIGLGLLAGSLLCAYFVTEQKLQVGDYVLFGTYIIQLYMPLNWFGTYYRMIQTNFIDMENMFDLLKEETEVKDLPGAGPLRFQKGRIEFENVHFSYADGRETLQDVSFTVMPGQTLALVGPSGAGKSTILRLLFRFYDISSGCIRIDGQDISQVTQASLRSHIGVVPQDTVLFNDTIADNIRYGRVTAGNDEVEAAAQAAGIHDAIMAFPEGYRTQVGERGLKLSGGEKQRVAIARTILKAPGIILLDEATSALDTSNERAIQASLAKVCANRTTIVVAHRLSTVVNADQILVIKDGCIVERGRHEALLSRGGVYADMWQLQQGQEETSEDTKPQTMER
# [16] = AML differentiation inducers, ER-HoxA9 marrow cells – cell-based, GFP/MAC1 double positive, flow cytometry, validation set, primary screen (AID 588685;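 active = differentiation response of at least 50%, scaled between solvent and reference control, from cells with both markers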;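 also: compound exposure lasts four days before antibody staining and flow analysis; 0% = DMSO wells and 100% = 5 µM fulvestrant positive control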); conditions: stronger effect = higher value, normalized: vehicle 0, fulvestrant 100
SMILES,percent of DMSO control GFP [1],GFP response vs DMSO [2],percent response of DMSO control [3],GFP response vs DMSO [4],"GFP response, % of DMSO [5]",double positive events [6],vesicle binding response [6],inhibition [7],superoxide response (% of plate) [8],aptamer binding inhibition [9],response [10],inhibition [11],response [12],binding (% of control) [13],efflux inhibition (fraction of control) [14],inhibition [15],differentiation response [16]
Cc1ccc(N(CC2=NCCN2)c2cccc(O)c2)cc1,107% (inactive) and 88.9% (inactive) and 106% (inactive),107% (inactive) and 126% (inactive) and 96.9% (inactive),112% (inactive) and 107% (inactive) and 114% (inactive),105% (inactive) and 80.3% (inactive) and 113% (inactive),105% (inactive) and 95.6% (inactive) and 106% (inactive),48.5% and 66.6% and 52.4%,164% (inactive) and 159% (inactive) and 183% (inactive),-12.4% (inactive) and 6.46% (inactive) and 1.62% (inactive),94.9% (inactive) and 91.2% (inactive) and 102% (inactive),-2% (inactive) and 0% (inactive) and -7% (inactive),-2.19% (inactive),-1.88% (inactive) and 0.96% (inactive) and -11.2% (inactive),1.2% (inactive) and -3.77% (inactive) and 0.74% (inactive),98.2% (inactive) and 102% (inactive) and 97.7% (inactive),-0.05 (inactive) and 0.23 (inactive) and -0.24 (inactive),9% (inactive) and 4% (inactive) and 7% (inactive),-34.1% (inactive) and 3.28% (inactive) and -18% (inactive)
O=C(OCCN1CCOCC1)c1cccs1,104% (inactive),98.3% (inactive),113% (inactive),94.7% (inactive),103% (inactive),64.9%,260% (inactive),-3.57% (inactive),88.9% (inactive),2% (inactive),-11.6% (inactive),-4.4% (inactive),0.26% (inactive),91.9% (inactive),0.02 (inactive),1% (inactive),0.24% (inactive)
COc1cccc(-n2c(C)c3c(OC)cccc(=O)c3c2C)c1,89.8% (inactive),140% (active),106% (inactive),85.8% (inactive),92.4% (inactive),49.9%,53.8% (active),-33.3% (inactive),109% (inactive),5% (inactive),-3.28% (inactive),41% (inactive),-5.84% (inactive),103% (inactive),0.12 (inactive),0% (inactive),-4.91% (inactive)
COc1ccc(-c2nc(NC(C)=O)sc2-c2ccc(OC)cc2)cc1,104% (inactive),101% (inactive),99.7% (inactive),92.6% (inactive),90.9% (inactive),65.9%,232% (inactive),-2.43% (inactive),104% (inactive),2% (inactive),-22.1% (inactive),-11.5% (inactive),0.09% (inactive),102% (inactive),-0.29 (inactive),0% (inactive),14.4% (inactive)
Cc1cccc(CN2CCN(C(c3ccccc3)c3ccc(Cl)cc3)CC2)c1 (stereo not drawn),97.7% (inactive),104% (inactive),98.2% (inactive),99.4% (inactive),96.9% (inactive),62.4%,227% (inactive),-6.04% (inactive),99.2% (inactive),2% (inactive),8.57% (inactive),35.5% (inactive),0.49% (inactive),105% (inactive),0.46 (active),-1% (inactive),26.3% (inactive)
COc1ccc2c(c1OC)C(C1c3c(cc4c(c3OC)OCO4)CCN1C)OC2=O (stereo not drawn),107% (inactive),93% (inactive),121% (inactive),88.7% (inactive),111% (inactive),60.6%,54.2% (inactive),-23.3% (inactive),95.3% (inactive),1% (inactive),-7.53% (inactive),-1.99% (inactive),2.98% (inactive),98.9% (inactive),0.02 (inactive),6% (inactive),-2.69% (inactive)
O=C(O)CCSCCC(=O)O,99.2% (inactive),107% (inactive),94.2% (inactive),97.3% (inactive),102% (inactive),63.2%,5720% (inactive),8.88% (inactive),107% (inactive),1% (inactive),2.6% (inactive),10% (inactive),1.2% (inactive),94% (inactive),0.05 (inactive),7% (inactive),-9.53% (inactive)
CC1(C)Cc2ccccc2-c2nc(-c3ccccc3)oc(=O)c21,102% (inactive),94.7% (inactive),96.4% (inactive),107% (inactive),112% (inactive),63.3%,149% (inactive),2.29% (inactive),89.6% (inactive),4% (inactive),-10.1% (inactive),-10.6% (inactive),-7.89% (inactive),98.8% (inactive),0.08 (inactive),7% (inactive),-0.06% (inactive)
Cc1ccc(S(=O)(=O)NC(C(=O)Oc2ccc3c(C(F)(F)F)cc(=O)oc3c2)c2ccccc2)cc1 (stereo not drawn),98.1% (inactive),102% (inactive),100% (inactive),115% (inactive),107% (inactive),62.2%,183% (inactive),-6.23% (inactive),106% (inactive),-1% (inactive),5.6% (inactive),59.2% (active),-16.5% (inactive),92.6% (inactive),0.12 (inactive),-3% (inactive),0.92% (inactive)
